Laboratory results from ChEMBL document CHEMBL3988442, “University of Dundee, Small-Polar-MMV Screening Library” (2021).

biological target: T1, Aspartate--tRNA(Asp/Asn) ligase (Mycobacterium tuberculosis (strain ATCC 25618 / H37Rv)) (UniProt P9WFW3); assay: Assay for Asp RNA synthetase-1 from Mycobacterium tuberculosis; format: functional; design: scale not given: direction of the effect not stated beside the values; details: 30 µM; also: in the data most compounds retested in dose-response had high values
T1 sequence (whole entry): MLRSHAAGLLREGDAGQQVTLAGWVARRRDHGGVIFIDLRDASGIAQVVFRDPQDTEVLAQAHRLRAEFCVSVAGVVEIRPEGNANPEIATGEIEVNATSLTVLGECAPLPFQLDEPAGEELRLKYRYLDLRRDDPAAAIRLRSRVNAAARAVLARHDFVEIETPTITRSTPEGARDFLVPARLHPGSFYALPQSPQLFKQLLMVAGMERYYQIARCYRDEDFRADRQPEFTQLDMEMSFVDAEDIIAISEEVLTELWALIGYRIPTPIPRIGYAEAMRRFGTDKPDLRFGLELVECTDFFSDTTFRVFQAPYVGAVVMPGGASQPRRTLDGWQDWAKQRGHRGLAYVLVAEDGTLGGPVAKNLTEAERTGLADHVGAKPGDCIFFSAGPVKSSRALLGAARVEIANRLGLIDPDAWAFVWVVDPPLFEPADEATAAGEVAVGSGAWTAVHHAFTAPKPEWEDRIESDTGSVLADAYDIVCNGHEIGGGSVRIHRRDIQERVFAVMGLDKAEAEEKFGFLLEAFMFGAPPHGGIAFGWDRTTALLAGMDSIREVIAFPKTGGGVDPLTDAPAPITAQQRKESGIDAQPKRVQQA

| Structure (SMILES) | Percent Effect [%] |
| --- | --- |
| O=C(NCc1ccccc1CN1CCC(O)CC1)Nc1cccnc1 | 1.28 |
| CN(C)C1CCN(C(=O)NCc2ccc(Cn3cncn3)cc2)CC1 | -3.07 |
| CC(C)(C)CC(=O)N1CC[C@@H]2[C@H](CC1)N(S(C)(=O)=O)CCS2(=O)=O | -2.83 |
| O=C(Cn1cnnn1)N1CCCCC1Cn1cccn1 (stereo not given) | -0.885 |
| CCOc1cccc(C(=O)NCCC(=O)Nc2ccncc2)c1 | -3.32 |
| CC(=O)N1CCCCC1c1nc2c(c(N3CCCCC3)n1)CN(C)CC2 (stereo not given) | -1.98 |
| CCS(=O)(=O)N(C)c1ccc(C(=O)N2CCCC(C)C2)cc1 (stereo not given) | -3.31 |
| CN(C)c1cc(CNC(=O)Nc2ccc(F)cc2)ccn1 | 3.3 |
| Cn1ncc2c(=O)[nH]c(CN3CCC(Cc4ccccc4)CC3)nc21 | -5.37 |
| Cc1ncsc1C(=O)N(Cc1cccnc1)C1CC1 | -0.522 |
| O[C@H]1[C@H](n2cc(-c3cccnc3)nn2)c2ccccc2C12CCNCC2 | -2.48 |
| Cc1nccn1CC1CCCN1S(=O)(=O)Cc1ccccc1F (stereo not given) | 1.06 |
| COc1ccc2cc(C3CN(C(=O)C4CCOCC4)CCO3)ccc2c1 (stereo not given) | 0.234 |
| Cc1cnc(N2CCn3cc(CNC(=O)CC4CC4)nc3C2)nc1 | 2.93 |
| CCCc1nc(CN2CCOC(CNc3cccnn3)C2)cs1 (stereo not given) | 3.73 |
| COc1ccc(CN2CCC(O)CC2)c(OC)c1 | -2.06 |
| Cc1cc(C)n(CC2CCCN2C(=O)c2cc[nH]n2)n1 (stereo not given) | -3.22 |
| Cc1cnn(CC2CCCCN2C(=O)CN(C)C2CC2)c1 (stereo not given) | 2.98 |
| O=C(Cn1cc(I)cn1)N1CCCC1 | -4.62 |
| CC(OCC1CC1)C(=O)N1CCCN(c2ncccc2C#N)CC1 (stereo not given) | 2.42 |

| Structure (SMILES) | Percent Effect [%] |
| --- | --- |
| COc1ccc(C(C)N2CCN(Cc3nccn3C)CC2)cc1Cl (stereo not given) | -0.0303 |
| O=C(Cc1ccc(-n2cccn2)cc1)N1CCCC(n2cccn2)C1 (stereo not given) | -2.94 |
| CCN(Cc1ccc(OC)c(F)c1)C(=O)c1ccc(C)[nH]c1=O | -0.589 |
| Cc1cnn(CC2CN(c3cnc4ccccc4n3)CCO2)c1 (stereo not given) | -11.1 |
| COCCNC(=O)c1cc(S(=O)(=O)N2CCCCC2)cs1 | 0.21 |
| COc1c(CNC(c2ccc(F)cc2)c2nccn2C)c(C)nn1C (stereo not given) | -6.01 |
| Cc1cc(N2CCC(Cc3ccccc3)CC2)nc(-c2ccncc2)n1 | -0.602 |
| O=C(CCC1CC1)N1C[C@@H](CN2CCCC2)[C@@H](CO)C1 | 0.505 |
| O=c1cc(CN2CCCC(CCc3c(F)cccc3F)C2)[nH]c(=O)[nH]1 (stereo not given) | 3.07 |
| CC(C)c1noc(C(C)N2CCN(CCO)CC2)n1 (stereo not given) | 13 |
| Cn1cnc2c1CCN(Cc1nc(-c3ccsc3)no1)C2 | -8.92 |
| CO[C@H]1CCN(C(=O)Cc2ccccn2)[C@H]1Cc1ccncc1 | 3.54 |
| CCn1cc2c(n1)C(COC)CN(Cc1ccccn1)C2 (stereo not given) | 7.76 |
| Nc1nc(C2CCN(C(=O)c3cncs3)CC2)cs1 | -0.134 |
| CN(C)CCCn1ccnc1C1CCCN(c2cc(N)ncn2)C1 (stereo not given) | -0.232 |
| COCCCNC(=O)CN(C)C(=O)c1cc(C)sc1C | -2.19 |
| Cc1ccc(CNC(=O)Nc2cc(C(F)(F)F)c[nH]c2=O)cn1 | -6.46 |
| Cn1nc(C(=O)N2CCCCC2c2nc3cc(F)ccc3[nH]2)ccc1=O (stereo not given) | -2.79 |
| Fc1cccc(Oc2ccc(CNCC3CNc4ccnn4C3)cn2)c1 (stereo not given) | -6.37 |
| CCc1nc(CN2CCCN(C(=O)CCSC)CC2)cs1 | -2.35 |

biological target: Shiga toxin 2 (Escherichia coli O157:H7) (UniProt P09385+P09386); assay: E. coli 0.157:H7 Shiga Toxin SOP - stx2 screening assay; format: functional; design: scale not given: direction of the effect not stated beside the values; details: 30 µM

| Structure (SMILES) | Percent Effect [%] |
| --- | --- |
| O=C(NCc1ccccc1CN1CCC(O)CC1)Nc1cccnc1 | -12.1 |
| CN(C)C1CCN(C(=O)NCc2ccc(Cn3cncn3)cc2)CC1 | -19.9 |
| CC(C)(C)CC(=O)N1CC[C@@H]2[C@H](CC1)N(S(C)(=O)=O)CCS2(=O)=O | -21.6 |
| O=C(Cn1cnnn1)N1CCCCC1Cn1cccn1 (stereo not given) | 9.78 |
| CCOc1cccc(C(=O)NCCC(=O)Nc2ccncc2)c1 | -80.5 |
| CC(=O)N1CCCCC1c1nc2c(c(N3CCCCC3)n1)CN(C)CC2 (stereo not given) | 2.68 |
| CCS(=O)(=O)N(C)c1ccc(C(=O)N2CCCC(C)C2)cc1 (stereo not given) | -3.21 |
| CN(C)c1cc(CNC(=O)Nc2ccc(F)cc2)ccn1 | -156 |
| Cn1ncc2c(=O)[nH]c(CN3CCC(Cc4ccccc4)CC3)nc21 | 0.0557 |
| Cc1ncsc1C(=O)N(Cc1cccnc1)C1CC1 | 5.93 |
| O[C@H]1[C@H](n2cc(-c3cccnc3)nn2)c2ccccc2C12CCNCC2 | 7.64 |
| Cc1nccn1CC1CCCN1S(=O)(=O)Cc1ccccc1F (stereo not given) | -2.92 |
| COc1ccc2cc(C3CN(C(=O)C4CCOCC4)CCO3)ccc2c1 (stereo not given) | 7.44 |
| Cc1cnc(N2CCn3cc(CNC(=O)CC4CC4)nc3C2)nc1 | -22.4 |
| CCCc1nc(CN2CCOC(CNc3cccnn3)C2)cs1 (stereo not given) | 27.3 |
| COc1ccc(CN2CCC(O)CC2)c(OC)c1 | 7.95 |
| Cc1cc(C)n(CC2CCCN2C(=O)c2cc[nH]n2)n1 (stereo not given) | -26.2 |
| Cc1cnn(CC2CCCCN2C(=O)CN(C)C2CC2)c1 (stereo not given) | -50.8 |
| O=C(Cn1cc(I)cn1)N1CCCC1 | -0.574 |
| CC(OCC1CC1)C(=O)N1CCCN(c2ncccc2C#N)CC1 (stereo not given) | 27.5 |

| Structure (SMILES) | Percent Effect [%] |
| --- | --- |
| COc1ccc(C(C)N2CCN(Cc3nccn3C)CC2)cc1Cl (stereo not given) | 16 |
| O=C(Cc1ccc(-n2cccn2)cc1)N1CCCC(n2cccn2)C1 (stereo not given) | -22.3 |
| CCN(Cc1ccc(OC)c(F)c1)C(=O)c1ccc(C)[nH]c1=O | 30.6 |
| Cc1cnn(CC2CN(c3cnc4ccccc4n3)CCO2)c1 (stereo not given) | -0.837 |
| COCCNC(=O)c1cc(S(=O)(=O)N2CCCCC2)cs1 | -0.342 |
| COc1c(CNC(c2ccc(F)cc2)c2nccn2C)c(C)nn1C (stereo not given) | -17.1 |
| Cc1cc(N2CCC(Cc3ccccc3)CC2)nc(-c2ccncc2)n1 | -32.9 |
| O=C(CCC1CC1)N1C[C@@H](CN2CCCC2)[C@@H](CO)C1 | -35.6 |
| O=c1cc(CN2CCCC(CCc3c(F)cccc3F)C2)[nH]c(=O)[nH]1 (stereo not given) | -12.7 |
| CC(C)c1noc(C(C)N2CCN(CCO)CC2)n1 (stereo not given) | 16.1 |
| Cn1cnc2c1CCN(Cc1nc(-c3ccsc3)no1)C2 | -33 |
| CO[C@H]1CCN(C(=O)Cc2ccccn2)[C@H]1Cc1ccncc1 | -1.46 |
| CCn1cc2c(n1)C(COC)CN(Cc1ccccn1)C2 (stereo not given) | -16.8 |
| Nc1nc(C2CCN(C(=O)c3cncs3)CC2)cs1 | -3.12 |
| CN(C)CCCn1ccnc1C1CCCN(c2cc(N)ncn2)C1 (stereo not given) | 1.04 |
| COCCCNC(=O)CN(C)C(=O)c1cc(C)sc1C | 10.4 |
| Cc1ccc(CNC(=O)Nc2cc(C(F)(F)F)c[nH]c2=O)cn1 | 8.32 |
| Cn1nc(C(=O)N2CCCCC2c2nc3cc(F)ccc3[nH]2)ccc1=O (stereo not given) | -1.06 |
| Fc1cccc(Oc2ccc(CNCC3CNc4ccnn4C3)cn2)c1 (stereo not given) | -101 |
| CCc1nc(CN2CCCN(C(=O)CCSC)CC2)cs1 | -65.7 |
